Experimental data: PubChem BioAssay AID1159580 (chemical genetic matrix, 2015)
The campaign covered roughly 5,500 compounds. About 2,000 (36%) were called active. Not shown: some 18% with an inconclusive outcome. Rule as the data show it: active = normalized growth mostly below about 0.91 (no sharp cut-off); inconclusive = no clear call, values can overlap the other calls; inactive = mostly above about 0.92. This is one part of the list.

Test: chemical genetic growth profiling, strain panel (AID 1159580);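 also: tested at 20 µM; growth read once vehicle control cultures reached saturation at 30 °C; 1 = growth at the plate median or of vehicle wells; lower values mean less growth of the strain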
Details: S. cerevisiae deletion strains, growth OD

Measured: normalized growth

CC(=O)O[C@@H]1C[C@@]2(C)C(CC[C@@H]2C(C)=O)C2CCC3=CC(=O)CC[C@]3(C)C21 (stereo not given in full)
inactive: locus YAL021C, strain ccr4, stronger effect = lower value 0.996 | locus YAL026C, strain drs2, stronger effect = lower value 1.03 | locus YAL030W, strain snc1, stronger effect = lower value 1.01 | locus YBL061C, strain skt5, stronger effect = lower value 1.01 | locus YBR009C, strain hhf1, stronger effect = lower value 1.06 | locus YBR023C, strain chs3, stronger effect = lower value 1 | locus YBR171W, strain sec66, stronger effect = lower value 0.964 | locus YBR231C, strain swc5, stronger effect = lower value 1.02 | locus YBR279W, strain paf1, stronger effect = lower value 1 | locus YCL011C, strain gbp2, stronger effect = lower value 1.02 | locus YCL016C, strain dcc1, stronger effect = lower value 1.02 | locus YCL061C, strain MRC1, stronger effect = lower value 1.01 | locus YCL069W, strain vba3, stronger effect = lower value 1.02 | locus YCR088W, strain abp1, stronger effect = lower value 1.02 | locus YDL005C, strain med2, stronger effect = lower value 1.01 | locus YDL040C, strain nat1, stronger effect = lower value 1.01 | locus YDR001C, strain nth1, stronger effect = lower value 0.997 | locus YDR069C, strain doa4, stronger effect = lower value 1.02 | locus YDR137W, strain rgp1, stronger effect = lower value 0.974 | locus YDR159W, strain sac3, stronger effect = lower value 1.02 | locus YDR195W, strain ref2 1.06 | locus YDR297W, strain sur2, stronger effect = lower value 1.01 | locus YDR334W, strain swr1, stronger effect = lower value 1.03 | locus YDR335W, strain msn5, stronger effect = lower value 1 | locus YDR392W, strain spt3, stronger effect = lower value 0.863 | locus YEL003W, strain gim4, stronger effect = lower value 1.02 | locus YEL037C, strain rad23, stronger effect = lower value 1.01 | locus YEL061C, strain CIN8 (second series), stronger effect = lower value 1.02 | locus YER015W, strain faa2, stronger effect = lower value 1.01 | locus YER016W, strain bim1, stronger effect = lower value 1.02 | locus YER111C, strain swi4, stronger effect = lower value 1.01 | locus YER155C, strain BEM2 (second series), stronger effect = lower value 1.04 | locus YFR010W, strain ubp6, stronger effect = lower value 1.02 | locus YGL167C, strain pmr1, stronger effect = lower value 1.02 | locus YGL173C, strain kem1, stronger effect = lower value 1.03 | locus YGL227W, strain vid30, stronger effect = lower value 1.01 | locus YGL240W, strain doc1, stronger effect = lower value 1.04 | locus YGL253W, strain hxk2, stronger effect = lower value 1 | locus YHR013C, strain ard1, stronger effect = lower value 0.974 | locus YHR027C, strain rpn1, stronger effect = lower value 1.01 | locus YHR030C, strain SLT2, stronger effect = lower value 0.967 | locus YHR079C, strain IRE1, stronger effect = lower value 0.985 | locus YHR142W, strain chs7, stronger effect = lower value 0.947 | locus YJL092W, strain hpr5, stronger effect = lower value 1.01 | locus YJL095W, strain BCK1 (second series), stronger effect = lower value 1.02 | locus YJL095W, strain BCK1, stronger effect = lower value 0.997 | locus YJL115W, strain asf1, stronger effect = lower value 1.01 | locus YJL129C, strain trk1, stronger effect = lower value 0.95 | locus YJL154C, strain vps35, stronger effect = lower value 1.01 | locus YJL164C, strain tpk1, stronger effect = lower value 0.985 | locus YJL166W, strain qcr8, stronger effect = lower value 1.01 | locus YJL187C, strain SWE1, stronger effect = lower value 1.01 | locus YJR066W, strain TOR1, stronger effect = lower value 0.953 | locus YKL160W, strain elf1, stronger effect = lower value 0.965 | locus YKR026C, strain gcn3, stronger effect = lower value 1.01 | locus YKR091W, strain srl3, stronger effect = lower value 1.01 | locus YLL001W, strain dnm1, stronger effect = lower value 1.02 | locus YLL026W, stronger effect = lower value 1.02 | locus YLL041C, strain sdh2, stronger effect = lower value 1 | locus YLR027C, strain aat2, stronger effect = lower value 0.998 | locus YLR113W, strain HOG1, stronger effect = lower value 1.02 | locus YLR221C, strain rsa3, stronger effect = lower value 0.969 | locus YLR258W, strain gsy2, stronger effect = lower value 1.04 | locus YLR262C, strain YPT6 (second series), stronger effect = lower value 0.964 | locus YLR320W, strain mms22, stronger effect = lower value 0.97 | locus YLR342W, strain FKS1, stronger effect = lower value 1.02 | locus YLR357W, strain rsc2, stronger effect = lower value 1.03 | locus YLR370C, strain arc18, stronger effect = lower value 1 | locus YLR384C, strain iki3, stronger effect = lower value 1.01 | locus YML120C, strain ndi1, stronger effect = lower value 0.981 | locus YMR058W, strain fet3, stronger effect = lower value 1.01 | locus YMR125W, strain sto1, stronger effect = lower value 1.02 | locus YMR129W, stronger effect = lower value 1.01 | locus YMR205C, strain PFK2, stronger effect = lower value 1.05 | locus YMR231W, strain pep5, stronger effect = lower value 1.02 | locus YNL071W, strain lat1, stronger effect = lower value 0.97 | locus YNL183C, strain NPR1, stronger effect = lower value 0.984 | locus YNL209W, strain ssb2, stronger effect = lower value 1 | locus YNL248C, strain rpa49, stronger effect = lower value 0.953 | locus YNL322C, strain KRE1 (second series), stronger effect = lower value 1.01 | locus YNR049C, strain mso1, stronger effect = lower value 1.01 | locus YOR001W, strain rrp6, stronger effect = lower value 0.947 | locus YOR070C, strain gyp1, stronger effect = lower value 1.01 | locus YOR080W, strain dia2, stronger effect = lower value 1.01 | locus YOR083W, strain WHI5, stronger effect = lower value 0.953 | locus YOR106W, strain vam3, stronger effect = lower value 0.974 | locus YOR231W, strain MKK1, stronger effect = lower value 0.979 | locus YOR265W, strain rbl2, stronger effect = lower value 1 | locus YOR270C, strain vph1, stronger effect = lower value 0.999 | locus YOR290C, strain snf2, stronger effect = lower value 0.98 | locus YPL051W, strain arl3, stronger effect = lower value 0.976 | locus YPL078C, strain atp4, stronger effect = lower value 0.97 | locus YPL106C, strain sse1, stronger effect = lower value 1.03 | locus YPL240C, strain hsp82, stronger effect = lower value 0.984 | locus YPL256C, strain CLN2, stronger effect = lower value 0.973
